Twelve compounds from PubChem BioAssay (NCI) can be followed below.

This is part of a sample that, as a whole, favours compounds with a hit. Of some 83,000 tested, about 20% had one in any assay.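 In brief: 96-well plates, 48 h treatment, single concentration, percent growth endpoint.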 Unmarked numbers belong to inactive results. The source made the active and inactive calls. How the source made its calls: active means growth percent below 10; inactive means the rest.

The test system of this test is MDA-MB-231 breast. Description: NCI-60 one-dose screen, 48 h (100 = growth as untreated, 0 = no growth, -100 = all killed). The settings on record: 10 µM unless noted.
Regarding `O=C(Nc1ccc2c(ccn2Cc2ccccn2)c1)c1ccnnc1`, the growth is 71.1%.

As for `N#C/C(=C\c1ccc(-c2ccc(Cl)cc2Cl)o1)c1ccc(F)cc1`, the growth was 83.4%.

Take `COc1ccc(/C(N)=N/C(N)=N/c2nc3ccccc3s2)cc1`: the growth is 76%.

`Nc1nc(-c2cccc([N+](=O)[O-])c2)c(N=Nc2ccccc2)s1`: the growth is 62%.

Consider `CNC(=O)c1cc(Oc2ccc3nc(NC(=O)c4cc(N5CCOCC5)cc(C(F)(F)F)c4)sc3c2)ccn1`, for which the growth was 76.2%.

For the compound `C=C(C)[C@@H]1CC[C@]2(COP(=O)(OCC)OCC)CC[C@]3(C)[C@H](CC[C@@H]4[C@@]5(C)CCCNC(C)(C)[C@@H]5CC[C@]43C)[C@@H]12`, the growth was 52%.

With `CCCn1cnc2c(c1=N)C(c1ccc(F)cc1)c1sc3c(CC)cccc3c1O2` (configuration not stated), the growth is -19.8% (active).

As to `CC1(C)[C@@H](O)CC[C@]2(C)[C@H]3CC[C@@H]4[C@H]5[C@H](C(=O)/C=C\c6ccc([N+](=O)[O-])cc6)CC[C@]5(O)CC[C@@]4(C)[C@]3(C)CC[C@@H]12`, the growth was 46.2%.

As to `c1cc(-c2nc3ccc4[nH]ncc4c3c3c2CCCC3)[nH]n1`, the growth was 89.2%.

In the case of `O=C(CSc1nc2ccccc2c(=O)n1-c1ccccc1)Nc1ccc(-c2nc3ccc([N+](=O)[O-])cc3[nH]2)cc1`, the growth was 76.8%.

Regarding `C[C@@H](Nc1ncnc2ccc(-c3cnc(Cl)c(NS(C)(=O)=O)c3)cc12)c1ccccc1`, the growth was 49%.

On to `CC(=O)Nc1cccc(Nc2nc(N[C@H](C)c3ccccc3)c3ccccc3n2)c1`, for which the growth is 57.8%.
